The list is not random: actives were taken first. Their share in the collection is about 2.4%.
D2 ag-1: human D2 receptor agonism in beta-arrestin assay; P14416; DiscoveRx PathHunter D2 beta-arrestin, luminescence, 90 min; 100% = 57 uM dopamine signal; activation, % (test concentration not listed); 0.084% of 360,000 active; AID 624465; in the data active = activation above about 40%; inconclusive = between about 15% and that limit
Target sequence (P14416 whole entry, looked up): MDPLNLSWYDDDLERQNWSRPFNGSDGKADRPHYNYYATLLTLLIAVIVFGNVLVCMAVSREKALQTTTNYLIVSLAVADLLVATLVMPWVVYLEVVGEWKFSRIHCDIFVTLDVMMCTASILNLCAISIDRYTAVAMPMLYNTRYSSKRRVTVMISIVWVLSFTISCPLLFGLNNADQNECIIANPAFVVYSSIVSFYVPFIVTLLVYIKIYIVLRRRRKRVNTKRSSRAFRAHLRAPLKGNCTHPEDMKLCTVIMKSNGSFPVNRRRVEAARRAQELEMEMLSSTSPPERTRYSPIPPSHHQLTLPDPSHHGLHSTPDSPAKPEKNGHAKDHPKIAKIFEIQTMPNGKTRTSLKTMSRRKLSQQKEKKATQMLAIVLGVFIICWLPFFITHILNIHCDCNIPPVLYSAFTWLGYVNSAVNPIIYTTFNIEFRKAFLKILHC
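Agonist mode: compounds alone added to overnight-plated D2 PathHunter cells for 90 min at 37 C, with 57 uM final dopamine (EC100) defining full response. Beta-arrestin recruitment detected by chemiluminescent reagent, read after 1 h at ambient temperature.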
D2 PAM-1: potentiates the human D2 dopamine receptor allosterically. potentiation, % (concentration not given with the values). 0.23% of 360,000 active. P14416. DiscoveRx D2 beta-arrestin cells, luminescence, 90 min; 100% = 57 uM dopamine signal; in the data active = potentiation above about 50%; inconclusive = mostly about 30% to 49%
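PathHunter D2 cells, attached overnight at 37 deg C, received compound in DMSO plus dopamine at EC20 (50 nM final) for 90 min at 37 deg C. Beta-arrestin recruitment was read as luminescence after 1 h with detection reagent at ambient temperature.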
D2 antag: D2 dopamine receptor (human) antagonism; AID 485344; HEK293 TREx D2 cells, calcium flux, dopamine EC80; P14416; 2% of 340,000 active; inhibition, % at 10 µM; in the data active = inhibition above about 30%; inactive = below that, where a call was filed
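Calcium flux kinetic readout in an inducible HEK293 TREx D2 line plated overnight at 30 C. After 180 s compound exposure, an EC80 dopamine challenge follows with another 180 s kinetic read to detect antagonism.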
D2 PAM-2: D2 dopamine receptor (human) potentiation | HEK293 T-REx D2, calcium flux, EC20 dopamine potentiation | 0.34% of 340,000 active | P14416 | potentiation, % at 10 µM;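 active = potentiation over 3 SD above the plate norm, cut at about 30% in these data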
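Cells plated with tetracycline inducer and held overnight at 30 C; calcium dye loaded 30–90 min at room temperature; baseline taken, compound added and read 180 s; EC20 dopamine then added and read 180 s.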
D2 ag-2: agonists of human D2 dopamine receptor. P14416. HEK293 T-REx D2 cells, calcium flux agonist mode. activation, % at 2 µM. 0.53% of 340,000 active. AID 485358;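 active = activation over 3 SD above normal in the single-dose calcium agonist read, cut at about 30% in these data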
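Calcium-flux readout, 1 cycle/sec over 180 s following compound pin transfer, in inducible HEK293 Trex D2 cells (force-coupled); dopamine controls included. Positive calcium responses during this window marked compounds as potential agonists.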
Of the large screens only hits and unclear results are named; the others gave an inactive call.

CC(=O)N1c2ccc(S(=O)(=O)N3CCCC3C(=O)Nc3ccc(C)cc3)cc2CC1C (stereo not drawn)	D2 antag 37
COc1ccc(CNC(=O)c2cc3c(=O)n4cccc(C)c4nc3s2)cc1	none (no result: D2 ag-1, D2 PAM-1, D2 antag)
CCC1(c2ccc(F)cc2)NC(=O)N(CC(=O)c2ccc[nH]2)C1=O (stereo not drawn)	D2 antag 30 (no result: D2 PAM-2)
CCOc1ccc(C(=O)NCC(c2cccs2)N(C)C)cc1OCC (stereo not drawn)	D2 antag 50.8
Cc1cc(C)cc(NC(=O)CSCc2cc(=O)c3ccc(C)c(C)c3[nH]2)c1	none (no result: D2 ag-1, D2 PAM-1, D2 antag)
CCOC(=O)C1CCCN(CCC(=O)Nc2c(C(=O)OC)[nH]c3cc(OC)ccc23)C1 (stereo not drawn)	none
CCOc1ccc(S(=O)(=O)N(C(=O)c2ccco2)c2cc3sc(=O)oc3c3ccccc23)cc1	D2 ag-1 inconclusive, D2 PAM-1 150
O=C1C2CCCN2C(c2cccc(Br)c2)N1c1ccc(F)cc1 (stereo not drawn)	D2 antag 38
COc1cc(NC(=O)C2CCN(S(=O)(=O)c3ccc4c(c3)CCCC(=O)N4)CC2)cc(OC)c1	none (no result: D2 ag-1, D2 PAM-1, D2 antag)
Cc1ccc(/C(N)=N/OC(=O)c2cccs2)cc1	D2 ag-1 inconclusive, D2 PAM-1 77
Cc1cccc(C(=O)NCCC(=O)N2CCc3ccccc3C2)c1	D2 antag 32
CN(C)CCNC(=O)c1c(CSc2ccccc2)noc1C(=O)NCc1ccccc1	none
Cn1c(NCCc2ccccc2)cc(=O)n(C)c1=O	none
COc1ccccc1-c1cc(C(=O)N/N=C/c2cccs2)c2ccccc2n1	D2 antag 72
C[C@@]12C(=O)N(CCc3c[nH]c4ccccc34)CC(=O)N1[C@H]1c3ccccc3OC[C@@H]1[C@@H]2c1ccccc1	none
COc1cccc(N2CCN(C(=O)c3cccc(S(=O)(=O)N4CCCC4)c3)CC2)c1	none (no result: D2 antag, D2 PAM-2, D2 ag-2)
Cc1ccc(NC(=O)c2ccc(-n3cncn3)c([N+](=O)[O-])c2)cc1	none
O=C(/C=C/c1cccc([N+](=O)[O-])c1)NCC1CCCO1 (stereo not drawn)	D2 antag 60
CCOC(=O)c1c(C)[nH]c(N=Nc2ccccc2)c1C	D2 antag 67
COC(=O)CC1=NN(c2ccccc2)C(=O)/C1=C\c1ccc(OC)cc1	D2 antag 56
Cc1ccccc1-c1nc(SCC(=O)NCC2CCCO2)c2c(=O)n(C)c(=O)n(C)c2n1 (stereo not drawn)	none (no result: D2 ag-1, D2 PAM-1, D2 antag)
COc1cccc(-n2nnc3c(=O)n(CC(=O)OCc4ccccc4)cnc32)c1	D2 PAM-2 50
OCC1(Cc2ccccc2)CCCN(Cc2ccc(-c3ccco3)cc2)C1 (stereo not drawn)	D2 antag 54.2
CCOC(=O)/C(N=Nc1ccc2c(c1)OCO2)=C(\C)O	D2 PAM-2 118.5
O=C(NCc1ccc(F)cc1)c1cc2n(n1)CCCN(Cc1ccc(F)cc1)C2=O	none (no result: D2 ag-1, D2 PAM-1, D2 antag)
CCOc1ccc(N=C2C(=O)Nc3ccc(C)c(Br)c32)cc1	D2 antag 42
COc1cc2nc(NCc3ccccc3Cl)n3nc(-c4cccnc4)nc3c2cc1OC	none (no result: D2 ag-1, D2 PAM-1, D2 antag)
O=C(c1ccccc1N1CCOCC1)N1CCCC(Nc2ccc(F)cc2)C1 (stereo not drawn)	none
Cn1c(=O)c(NCCO)c2c3c(cccc31)C(=O)c1ccccc1-2	D2 antag 82, D2 ag-2 126
Cc1ccc(N2CC(C(=O)OCC(=O)Nc3cc(C)on3)CC2=O)c(C)c1 (stereo not drawn)	none
Cc1ccc([N+](=O)[O-])c(NC(=O)COC(=O)C2CC3CCCC(C2)C3=O)c1C (stereo not drawn)	D2 antag 36.4
O=C(CCS(=O)(=O)c1cc2c3c(c1)CCN3C(=O)CC2)Nc1cccc(Br)c1	none (no result: D2 ag-1, D2 PAM-1, D2 antag)
O=C(O)CC1(CC(=O)N2CCC(C(=O)O)CC2)CCCC1	none
COc1ccc(N2CCN(S(=O)(=O)c3ccc(OC)c(C(=O)N4CCCC4)c3)CC2)cc1	D2 antag 48
N#CC1(c2ccccc2)CCC(NCCc2ccccc2)CC1 (stereo not drawn)	D2 antag 45.6
COc1ccc(N2CCN(C(=O)c3cc(S(=O)(=O)N4CCCCCC4)ccc3OC)CC2)cc1	D2 antag 40
CSc1nc2ccc(NC(=O)c3cccs3)cc2s1	none (no result: D2 antag, D2 PAM-2, D2 ag-2)
Cc1cccc(CC(=O)NC2CC(=O)N(c3cccc(F)c3)C2)c1 (stereo not drawn)	none (no result: D2 ag-1, D2 PAM-1, D2 antag)
S=c1[nH]nc(C2CCCCC2)n1/N=C/c1ccc(Br)cc1	D2 antag 36.0
Cc1ccc(-n2ncc(C(=O)NCCc3ccsc3)c2C2CCN(C(=O)OC(C)(C)C)CC2)cc1C	none (no result: D2 ag-1, D2 PAM-1, D2 antag)
O=C(Nc1ccc2c(c1)OCO2)c1cc(-c2ccccc2Cl)on1	D2 antag 37
COc1ccc(Nc2cc(C(=O)NCCCN3CCOCC3)c3ccccc3n2)cc1OC	D2 antag 30.1
CCOc1ccc(S(=O)(=O)N(C)CC(=O)NCc2ccco2)cc1	none (no result: D2 PAM-2)
COC(=O)CSCc1nc(-c2ccc(C(=O)OC)cc2)oc1C	none (no result: D2 ag-1, D2 PAM-1, D2 antag)

Assay outcomes as filed in PubChem.
